Consider 14 compounds from PubChem BioAssay (NCI).

Among the test systems are RPMI-8226 leukemia; OVCAR-8 ovarian; OVCAR-5 ovarian; OVCAR-4 ovarian; SK-OV-3 ovarian; IGROV1 ovarian; OVCAR-3 ovarian; HS 578T breast; NCI/ADR-RES ovarian; T-47D breast.
Holding throughout (test): NCI-60 one-dose screen, 48 h (100 = growth as untreated, 0 = no growth, -100 = all killed)
Holding throughout (conditions): 10 µM unless noted

SMILES strings stand for the structures. The panel holds about 83,000 compounds, 20% with a hit somewhere; the sample as a whole holds those more often.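 Compound tested at a single concentration for 48 hours in 96-well plates; a percent growth value below 10 was scored as active.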 Unmarked numbers belong to inactive results. Activity calls are given as the source filed them.

Consider `O=C(Nc1nc2c(s1)CCc1c-2c(Br)n(Cc2ccccc2)c1Br)c1ccccc1`, for which the growth was 63.2% in the test with RPMI-8226 leukemia; 45.4% in the test with OVCAR-8 ovarian; 79.9% with OVCAR-5 ovarian; -3.77% (active) with OVCAR-4 ovarian; 57.2% in the test on SK-OV-3 ovarian; 18.8% in the test with IGROV1 ovarian. For the same compound, the growth in the test on OVCAR-3 ovarian is 62.3%; in the test on HS 578T breast it was 47.9%; with NCI/ADR-RES ovarian it was 61.8%; in the test with T-47D breast it was 46.4%.
On to `COC(=O)c1c2c(c(C)[n+]([O-])c1C)C(=O)C=C(NCc1ccc(F)c(F)c1)C2=O`, for which the growth in the test with RPMI-8226 leukemia is -6.01% (active); with OVCAR-8 ovarian it was -2.54% (active); in the test with OVCAR-5 ovarian, -83.1% (active); with OVCAR-4 ovarian, -98.7% (active); in the test with IGROV1 ovarian, -67.3% (active); with OVCAR-3 ovarian it was -47.2% (active). In addition, the growth in the test with HS 578T breast is -20.4% (active); with NCI/ADR-RES ovarian, -17.5% (active); in the test with T-47D breast it was -42.5% (active).
For `NCCOc1ncccc1/C=C1\c2ccccc2-c2ccc(F)cc21`, the growth in the test on RPMI-8226 leukemia was -14.6% (active); in the test on OVCAR-8 ovarian, 14.9%; with OVCAR-5 ovarian, 32.1%; with OVCAR-4 ovarian it was 43.3%; in the test on IGROV1 ovarian it was 26.1%; with OVCAR-3 ovarian it was 36.7%. Also, the growth in the test on HS 578T breast is 44.2%; in the test with NCI/ADR-RES ovarian it was 29.9%.
With `COC(=O)/C(CCC=C(C)C)=C1\[C@@H](OC(C)=O)C[C@@]2(C)[C@H]1C[C@@H](O)[C@H]1[C@@]3(C)CC[C@H](NCCO)[C@@H](C)[C@@H]3CC[C@@]12C`, the growth in the test on RPMI-8226 leukemia was 101%; in the test on OVCAR-8 ovarian, 101%; in the test with OVCAR-5 ovarian, 104%; with OVCAR-4 ovarian it was 107%; in the test with IGROV1 ovarian, 99.4%; in the test on OVCAR-3 ovarian it was 105%. The figures for the growth with HS 578T breast, in the test on NCI/ADR-RES ovarian and in the test on T-47D breast were 93.3%, 101% and 103%, respectively.
Consider `CNCCNc1nc2ccccc2c2c(=O)c3cccc(C)c3sc12`, for which the growth is -30.5% (active) in the test with RPMI-8226 leukemia; 37.4% in the test with OVCAR-8 ovarian; 55.3% with OVCAR-5 ovarian; 29.4% with OVCAR-4 ovarian; 18.1% with IGROV1 ovarian; 47.7% in the test on OVCAR-3 ovarian. In addition, the growth with HS 578T breast is 61.6%; in the test on NCI/ADR-RES ovarian it was 44.6%; in the test on T-47D breast, 49.3%.
In the case of `O=C(CSc1nc2ccccc2c(=O)n1-c1ccccc1)Nc1ccc(C(=O)/C=C/c2ccc(Cl)cc2)cc1`, the growth in the test with RPMI-8226 leukemia is 91.5%; with OVCAR-8 ovarian, 103%; in the test on OVCAR-5 ovarian it was 98.4%; in the test on OVCAR-4 ovarian it was 105%; with IGROV1 ovarian it was 97.3%; in the test with OVCAR-3 ovarian, 104%. The values for the growth in the test on HS 578T breast, in the test with NCI/ADR-RES ovarian and with T-47D breast were 106%, 106% and 107%, respectively.
As for `COC(=O)/C(CCC=C(C)C)=C1\[C@@H](OC(C)=O)C[C@@]2(C)[C@H]1C[C@@H](O)[C@H]1[C@@]3(C)CC[C@H](NCCCNCCCCNCCCN)[C@@H](C)[C@@H]3CC[C@@]12C`, the growth is 20.2% in the test on RPMI-8226 leukemia; 54.6% with OVCAR-8 ovarian; 88.1% in the test with OVCAR-5 ovarian; 85.1% in the test with OVCAR-4 ovarian; 41.9% with IGROV1 ovarian; 83% in the test on OVCAR-3 ovarian. In addition, the figures for the growth in the test on HS 578T breast, in the test with NCI/ADR-RES ovarian and in the test with T-47D breast were 82.7%, 65.9% and 57%, respectively.
As to `O=C(Cn1cc(COc2ncnc3c2cnn3-c2ccccc2)nn1)Nc1ccccn1`, the growth with RPMI-8226 leukemia is 84.4%; in the test on OVCAR-8 ovarian, 92.5%; in the test with OVCAR-5 ovarian, 93.7%; in the test with OVCAR-4 ovarian it was 92.7%; with IGROV1 ovarian, 95.4%; in the test on OVCAR-3 ovarian, 100%. Also, the growth with HS 578T breast is 88.3%; in the test with NCI/ADR-RES ovarian it was 91.5%; in the test on T-47D breast it was 80.9%.
With `O=C1CCC(N2C(=O)c3cccc(NCCCCCCOc4ccc(Nc5nccc(Nc6ccccc6)n5)cc4)c3C2=O)C(=O)N1` (stereo not given), the growth in the test with RPMI-8226 leukemia was 38.5%; with OVCAR-8 ovarian, 77.8%; with OVCAR-5 ovarian, 109%; in the test on OVCAR-4 ovarian, 64.6%; in the test with IGROV1 ovarian, 72.5%; in the test on OVCAR-3 ovarian, 78.8%. Moreover, the growth in the test with HS 578T breast is 98.2%; with NCI/ADR-RES ovarian it was 79.2%; in the test on T-47D breast, 39.5%.
`CCCCC1CCc2cccc3c(SCC(=O)N(C)c4ccc(Cl)cc4)cc[n+]1c23` (stereo not given): the growth is 110% in the test with RPMI-8226 leukemia; 113% in the test with OVCAR-8 ovarian; 116% with OVCAR-5 ovarian; 107% with OVCAR-4 ovarian; 121% in the test on IGROV1 ovarian; 108% in the test with OVCAR-3 ovarian. Further, the growth with HS 578T breast is 116%; in the test on NCI/ADR-RES ovarian it was 110%; in the test with T-47D breast it was 104%.
On to `O=c1c2cccc(F)c2sc2c(N3CCNCC3)nc3ccccc3c12`, for which the growth with RPMI-8226 leukemia is 1.83% (active); in the test with OVCAR-8 ovarian, 32.7%; in the test on OVCAR-5 ovarian it was 61.9%; in the test with OVCAR-4 ovarian, 46.9%; with IGROV1 ovarian it was 28.3%; with OVCAR-3 ovarian, 30.9%. Further, the growth was 34.8% in the test on HS 578T breast, 42.6% with NCI/ADR-RES ovarian and 36.3% in the test with T-47D breast.
In the case of `COc1ccc(/C=C2/SC(=O)N(CC(=O)N3CCN(c4cc5c(cc4F)c(=O)c(C(=O)O)cn5C4CC4)CC3)C2=O)cc1`, the growth in the test with RPMI-8226 leukemia was 119%; in the test with OVCAR-8 ovarian, 93.9%; in the test with OVCAR-5 ovarian, 103%; with OVCAR-4 ovarian, 107%; in the test with IGROV1 ovarian, 96%; in the test with OVCAR-3 ovarian, 115%. Besides, the growth in the test with HS 578T breast is 99.9%; with NCI/ADR-RES ovarian, 99.4%; in the test with T-47D breast, 104%.
Consider `COC(=O)C1(C)CCC[C@]2(C)[C@H]3C[C@H]4C(C(C)C)=C[C@]3(CC[C@@H]12)[C@H]1[C@@H]4[C@@H](OCC#CCN2CCOCC2)CC[C@@H]1OCC#CCN1CCOCC1` (stereo not given in full), for which the growth was 67.7% in the test on RPMI-8226 leukemia; 83.2% with OVCAR-8 ovarian; 106% in the test with OVCAR-5 ovarian; 64.7% in the test on OVCAR-4 ovarian; 70.6% with IGROV1 ovarian; 86.3% in the test on OVCAR-3 ovarian. The growth is 86.6% in the test on HS 578T breast, 74.9% in the test with NCI/ADR-RES ovarian and 64.5% with T-47D breast.
Regarding `O=C(Cn1cc(COc2ncnc3c2cnn3-c2ccccc2)nn1)Nc1cccc2ccccc12`, the growth was 93.7% with RPMI-8226 leukemia; 87.9% in the test on OVCAR-8 ovarian; 98.4% in the test on OVCAR-5 ovarian; 76.9% in the test on OVCAR-4 ovarian; 102% in the test with IGROV1 ovarian; 109% in the test with OVCAR-3 ovarian. In addition, the growth in the test with HS 578T breast was 85.1%; with NCI/ADR-RES ovarian, 94.8%.
